59 molecules from PubChem BioAssay AID1851 (National Center for Advancing Translational Sciences (NCATS), 2009) can be followed below.

Structures are written as SMILES. Where “and” joins values, the source holds several entries; their conditions need not be identical. Equal entries are not always repeated. Among all 16,000 compounds or so, about 2,600 (16%) were called active. About 20% were inconclusive and are not listed. Calls come from the whole dose curve; as a rule, active = well fitted curve in the direction sought with a large enough effect; inconclusive = small, poorly fitted or top-dose-only effect, or effect the other way; inactive = no such curve, though single readings can be large or run the other way. Not all results are given here.
% is set by controls: 0 for no effect and ±100 for the full control effect.

Sequence of Cytochrome P450 2D6 (Homo sapiens) (P10635 whole entry, looked up): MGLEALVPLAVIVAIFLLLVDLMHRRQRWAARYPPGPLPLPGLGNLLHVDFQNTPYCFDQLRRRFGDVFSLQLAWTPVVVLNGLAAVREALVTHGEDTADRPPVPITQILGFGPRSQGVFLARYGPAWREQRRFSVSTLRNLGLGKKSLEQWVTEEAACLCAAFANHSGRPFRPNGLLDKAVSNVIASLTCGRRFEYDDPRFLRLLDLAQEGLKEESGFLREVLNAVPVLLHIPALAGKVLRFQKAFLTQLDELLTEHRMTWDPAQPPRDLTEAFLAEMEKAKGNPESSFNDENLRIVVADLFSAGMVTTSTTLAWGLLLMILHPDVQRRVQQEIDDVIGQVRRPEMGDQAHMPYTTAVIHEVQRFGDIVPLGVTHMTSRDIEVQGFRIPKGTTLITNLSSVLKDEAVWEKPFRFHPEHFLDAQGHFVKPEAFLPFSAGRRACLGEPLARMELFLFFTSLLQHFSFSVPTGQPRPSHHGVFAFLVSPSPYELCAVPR

This assay concerns the target Cytochrome P450 2D6 (Homo sapiens) (UniProt P10635). Description: Cytochrome panel assay with activity outcomes. Particulars: recombinant CYP, pro-luciferin dealkylation, luminescence, p450-cyp2d6; series mostly up to 57.1 µM; activity, negative = inhibition: at the top concentration.
Take `CCCCCC1=C2CNC(CC(C)C)(C(=O)OC)C=C2C(C)C1=O` (centres undefined): the AC50 (as a rule, the midpoint of the concentration-response curve, whichever way the signal moves) is 5.01 µM (active). For the molecule `COc1ccc(-c2nc3cnc(N4CCNCC4)nc3n(C)c2=O)cc1`, the “activity, negative = inhibition” value is -2.18% (inactive). Still for that read-out and setting: under `CCOC(=O)CSc1nnc(CNC(=O)c2ccc(OC)cc2)n1C1CCCCC1` stands 19.4% (inactive); under `O=C1C(Cc2ccccc2)NC(=S)N1c1ccccc1` (centres undefined), 6.7% (inactive).

Turning to `COC(=O)[C@@]1(Cc2ccc(F)cc2)[C@@H]2C(=CC(=O)[C@H]2CC(=O)C(=O)N2CCCC2)CN1C(=O)c1ccccc1`, the “activity, negative = inhibition” value is -13.8% (inactive). The same measure, in the same setting: under `O=C1c2ccccc2C(=O)N1CC1c2ccccc2CCN1S(=O)(=O)c1ccccc1` (centres undefined) stands -14.8% (inactive); under `C[C@@H](N1CCOCC1)[C@@](O)(c1ccccc1)c1ccccn1`, -15% [at 11.4 µM] (inactive); under `Cc1nc(NC(N)=S)sc1C(=O)Nc1ccccc1`, 23.2% (inactive). In the case of `CC(C)=C1C(=O)C(c2ccccc2)=C2CN3C(=O)N(CCc4ccccc4)C(=O)[C@]3(Cc3ccccc3)[C@H]21`, the “activity, negative = inhibition” value was 1.45% (inactive). Same read-out and setting: as for `COc1ccc(C(Cl)=C(c2ccc(OC)cc2)c2ccc(OC)cc2)cc1`, the figure is -1.8% [at 25.6 µM] (inactive).

Turning to `CCCS(=O)(=O)N1CCCC(C(=O)NCCN2CCC(Cc3ccccc3)CC2)C1` (centres undefined), the AC50 was 0.501 µM (active).

`CC1=NN(c2ccc(S(=O)(=O)O)cc2)C(=O)/C1=C\c1ccc(Cl)cc1`: the activity, negative = inhibition is 5.53% [at 11.4 µM] (inactive).

For `Cc1ccc2nc(N/N=C\c3cccc(C)n3)cc(C)c2c1`, the AC50 was 3.16 µM (active). Consider `COC(=O)[C@@H]1CC[C@H](C)[C@@H](c2ccc(C)cc2)N1C(=O)c1ccc(/C=N\O[C@@H](C)c2cn([C@H](CO)Cc3ccccc3)nn2)cc1`, for which the activity, negative = inhibition is 12.4% [at 11.4 µM] (inactive) and -16.1% [at 11.4 µM] (inactive). For the molecule `S=c1[nH]c2cc(Cl)ccc2s1`, the “activity, negative = inhibition” value was -23.7% (inactive). Still for that read-out and setting: under `Cc1cc(OC(=O)c2ccc(Cl)cc2)cc(=O)n1C` stands -10.9% (inactive).

For `COc1ccc2[nH]cc(CCNc3ncnc4ccc(-c5ccc6c(c5)OCO6)cc34)c2c1`, the AC50 is 2.51 µM (active). Consider `C[C@H](NC[C@H](O)CP(=O)(O)Cc1ccccc1)c1ccc(Cl)c(Cl)c1`, for which the AC50 was 0.0501 µM (active). `O=C(N/N=C/c1ccc(Cl)cc1)Nc1ccccc1`: the “activity, negative = inhibition” value is 2.13% (inactive). On to `COc1cccc(C(=O)Nc2ccc(-c3nnc(-c4ccco4)o3)cc2)c1`, for which the “activity, negative = inhibition” value was 3.61% (inactive).

Turning to `COCCNc1ncncc1-c1c(C)noc1C`, the AC50 entry is “inactive”. `O=C(Nc1ccccc1)N(Cc1ccccc1)CC(O)C(F)(F)F` (centres undefined): the “activity, negative = inhibition” value is -12.8% (inactive). On the same count and under the same terms, under `COc1ccc(-n2nc(C(=O)NCC(=O)Nc3ccccn3)c3ccccc3c2=O)cc1` stands -12.4% (inactive); under `Cc1ccc(CS(=O)(=O)CCC(=O)N2CCOCC2)cc1`, 7.49% (inactive). Still for that read-out and setting: as for `CC1(C)OC(=O)C(=CNCC(O)c2ccccc2)C(=O)O1` (centres undefined), the figure is 19.5% (inactive); as for `C/C(=N\Nc1nnc(-c2ccccc2)c(-c2ccccc2)n1)c1cccc([N+](=O)[O-])c1`, -29.2% (inactive).

With `CCc1ccc2c(-c3cccc(Cl)c3)nc(=O)n(CC)c2n1`, the “activity, negative = inhibition” value was -15% (inactive). As for `c1ccc(C(CCN2CC3CCC(CC3)C2)c2ccccc2)cc1`, the AC50 was 0.794 µM (active). The same measure, in the same setting: under `O=C(CN1CCN(S(=O)(=O)c2ccc(Cl)cc2)CC1)Nc1ccc2c(c1)OCO2` stands 2.51 µM (active). As for `Cc1nn(C(C)(C)C)c(OC(=O)c2ccco2)c1Sc1ccccc1`, the “activity, negative = inhibition” value was -16.8% (inactive). On the same count and under the same terms, as for `CC(C)OC(=O)/C(=C\c1ccc2c(c1)c1ccccc1n2C)NC(=O)c1ccccc1`, the figure is 13.2% (inactive); as for `CC(=O)NCCNc1ncncc1-c1ccccc1C`, -17.1% (inactive). As for `CC(C)(C)CC(=O)NC(=S)Nc1ccccc1C(F)(F)F`, the “activity, negative = inhibition” value was -40.1% (inactive). Regarding `COc1cccc(-c2nc(NCCN3CCOCC3)c3ccccc3n2)c1`, the AC50 was 12.6 µM (active). Take `COc1cccc(-c2ccc3ncnc(NCCc4c[nH]c5ccc(OC)cc45)c3c2)c1`: the AC50 is 2.51 µM (active).

Regarding `Clc1cccc(Cl)c1CSc1nnc(/C=C/c2ccccc2)o1`, the AC50 is 28.2 µM (active).

For the molecule `NC(=O)c1ccc(N2CCCCC2)c(N2C(=O)C3CC=CCC3C2=O)c1` (centres undefined), the “activity, negative = inhibition” value was -4.43% (inactive).

Consider `COc1ccc(C2/C(=C(/O)c3ccc(Cl)cc3)C(=O)C(=O)N2CCN2CCOCC2)c(OC)c1` (centres undefined), for which the “activity, negative = inhibition” value was -38.4% (inactive). In the case of `O=C1CSC(c2ccccc2F)N1c1cc(Cl)ccc1O` (centres undefined), the AC50 is 31.6 µM (active). On the same count and under the same terms, under `S=C(NCCSCc1ccc(Cl)cc1Cl)Nc1ccccc1` stands 6.31 µM (active).

In the case of `CCCc1cc2c(cc1NC(=O)c1ccccc1C)OCO2`, the AC50 was 8.91 µM (active). Still for that read-out and setting: under `CCn1ccnc1C[C@@H]1COc2ccccc2O1` stands 1.58 µM (active). Still for that read-out and setting: as for `COC(=O)[C@H](CCSC)NC(=O)NCc1ccccc1F`, the entry is “inactive”. As to `Cc1ccc(NC(=O)c2ccc(NCC3CCCO3)c([N+](=O)[O-])c2)cc1Cl` (centres undefined), the “activity, negative = inhibition” value was -20.3% (inactive).

As for `COC(=O)[C@@]1(Cc2ccc(OC)cc2)[C@@H]2[C@@H](CC(=O)[C@H]2CC(=O)C(=O)N2CCCC2)CN1C(=O)c1ccccc1`, the “activity, negative = inhibition” value was -5.43% (inactive). Same read-out and setting: as for `CC(C)NC(=O)CC(=O)N/N=C/c1ccc(Br)cc1`, the figure is -10.9% (inactive); as for `COCCCN1C(=O)C(=O)/C(=C(/O)c2ccc(OC)cc2C)C1c1cccnc1` (centres undefined), -1.26% (inactive); as for `Cc1nc(C(=O)Nc2cccc(Cl)c2Cl)nn1-c1cc(OC(C)C)c(Cl)cc1Cl`, 10.4% (inactive). Still for that read-out and setting: under `CCOC(=O)C1=C(c2ccccc2)N=c2s/c(=C\c3cc(OC)c(OC)c(OC)c3)c(=O)n2C1c1cccs1` (centres undefined) stands 24.8% (inactive).

Regarding `Clc1ccc(-c2nnc(-c3ccc(Br)cc3)c(N3CCSCC3)n2)cc1`, the “activity, negative = inhibition” value was -5.11% (inactive).

`O=S(=O)(c1ccccc1)N1CCC2(CCN(C(c3ccccc3)c3ccccc3)CC2)CC1`: the “activity, negative = inhibition” value was -11.1% (inactive). Same read-out and setting: as for `C=CCNc1sc(C(=O)c2ccccc2)c(N)c1C#N`, the figure is -15.1% (inactive); as for `CC(=O)N(/N=C/c1cccc(C)c1)c1nc(-c2ccc(Br)cc2)cs1`, 22.1% (inactive). With `O=C(O)c1ccccc1NCn1c(=S)sc2ccccc21`, the activity, negative = inhibition was -8.67% [at 11.4 µM] (inactive). The same measure, in the same setting: as for `CCN1C(=O)[C@H]2[C@H]3[C@H](O)[C@H](O)C/C(=N/O[C@@H](C)c4cn([C@H]5COC[C@H]5O)nn4)[C@@H]3CC[C@@H]2C1=O`, the figure is -1.04% [at 11.4 µM] (inactive); as for `CO[C@H]1[C@@H](OC(N)=O)[C@H](O)[C@@H](Oc2ccc3c(O)c(NC(=O)c4ccc(O)c(CC=C(C)C)c4)c(=O)oc3c2C)OC1(C)C`, -8.34% [at 25.6 µM] (inactive). The same measure, in the same setting: as for `C/C(CCN1CCCc2nc(C)c(C)cc21)=N\O[C@@H](C)CN1CCCCc2nc(C)c(C)cc21`, the figure is -11.7% [at 11.4 µM] (inactive); as for `CCCCC[C@H](O)c1cccc(OCc2ccc3ccccc3n2)c1`, -20.4% (inactive); as for `Cn1ncc2c(Cl)ncnc21`, 12.3% [at 11.4 µM] (inactive).
